Assay results published in PubChem BioAssay (NCI).
Where “and” joins values, the source holds several entries; their conditions need not be identical. Identical values can stand only once. Compounds without any hit were thinned out: in the full panel of roughly 83,000, 20% have a hit.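 Step 1: grow cells in 96-well plates. Step 2: add test compound at a single concentration. Step 3: incubate 48 h. Step 4: record percent growth.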 Calls of active or inactive are those of the source. The calls were made as follows: active = growth percent below 10; inactive = the rest.

What follows are compounds tested on MDA-MB-468 breast (assay: NCI-60 one-dose screen, 48 h (100 = growth as untreated, 0 = no growth, -100 = all killed)). Conditions: 10 µM unless noted.

| Structure (SMILES) | growth |
| --- | --- |
| CC(C)CCN(CCC(C)C)CC(=O)Nc1ccc(S(=O)(=O)c2ccc(NC(=O)CN(CCC(C)C)CCC(C)C)cc2)cc1 | 46.5% (inactive) |
| COc1ccc(N2CCN(C(=O)CSc3ccc(-c4nc5cc(C)c(C)cc5[nH]4)cn3)CC2)cc1 | 49.5% (inactive) |
| CCOC(=O)n1cc(-c2nonc2-c2cn(C)c3ncccc23)c2cc(F)ccc21 | -7.17% (active) |
| CCOC(=O)c1cnc2c(N=Nc3ccc(OC)cc3)c(N)nn2c1N | 116% (inactive) |
| Cn1cnc([N+](=O)[O-])c1Sc1ncnc2nc[nH]c12 | -4.47% (active) and 77.7% (inactive) |
| CN1C(=S)N(C)C2C1NN=C1SC(c3ccccc3)=CC(=O)N12 (stereo not given) | 62.9% (inactive) |
| C#CCNC(=O)[C@H](Cc1ccccc1)NC(=O)[C@]12CC[C@@H](C(=C)C)[C@@H]1[C@H]1CC[C@@H]3[C@@]4(C)CCC(=O)C(C)(C)[C@@H]4CC[C@@]3(C)[C@]1(C)CC2 | 63.7% (inactive) |
| Nc1nc2ccccc2c2c(=O)c3cccc(Cl)c3sc12 | -0.88% (active) |
| CN(C)c1ccc(/C=C/C(=O)c2ccc(-n3cc(CN4CCN(c5cc6c(cc5F)c(=O)c(C(=O)O)cn6C5CC5)CC4)nn3)cc2)cc1 | 32.9% (inactive) |
| N#Cc1nc(-c2ccccc2)oc1S(N)(=O)=O | 41.1% (inactive) |
| NC(=O)c1cccc(-c2cc(C(N)=O)ccc2Cl)c1 | 53.4% (inactive) |
| Cc1ccc(N2CCN(C3=C(Cl)C(=O)c4ncccc4C3=O)CC2)cc1 | -63.9% (active) |
| CNCCNc1nc2ccccc2c2c(=O)c3cc(OC)ccc3sc12 | 44.7% (inactive) |
| COC(=O)[C@]12CC[C@@H](C)[C@H](C)[C@@H]1C1=CC[C@@H]3[C@@]4(C)C(C=O)=C[C@@](C)(CO)[C@@H]4[C@H](O)C[C@@]3(C)[C@]1(C)CC2 | -12% (active) |
| COc1ccc(C2=CC(c3ccc(Oc4ccnc5cc(Cl)ccc45)c(OC)c3)c3c(nc(OC)[nH]c3=O)N2)cc1 (stereo not given) | 61.4% (inactive) |
| Cc1cc(-c2ccc(N=Nc3ccc4c(S(=O)(=O)O)cc(S(=O)(=O)O)c(N)c4c3O)c(C)c2)ccc1N=Nc1ccc2c(S(=O)(=O)O)cc(S(=O)(=O)O)c(N)c2c1O | 98.2% (inactive) |
| S=c1cnc2ccccc2[nH]1 | 108% (inactive) |
| C[C@H]1[C@H](C)CC[C@]2(CO)CC[C@]3(C)C(=CC[C@@H]4[C@@]5(C)CCCNC(C)(C)[C@@H]5CC[C@]43C)[C@H]12 | -78.6% (active) |
| CCN(Cc1ccccc1)c1ccc(SC#N)cc1 | 72.3% (inactive) |
| CCOC(=O)C1(C)CCCC1N (stereo not given) | 99.2% (inactive) |

| Structure (SMILES) | growth |
| --- | --- |
| NC(=O)c1c(NC(=O)/C=C/c2cccs2)sc2c1CCC(=O)C2 | 37.2% (inactive) |
| Cc1ncc(C(=O)Nc2ccc(CN3CCN(C)CC3)c(C(F)(F)F)c2)cc1C#Cc1cnc(N)c2cnccc12 | -6.82% (active) |
| Oc1ccccc1/C=N/N1CCCCCC1 | 107% (inactive) |
| c1cnc2n[nH]c(Nc3ncnc4c3sc3ncccc34)c2c1 | 96.5% (inactive) |
| COc1ccc(C2CC(=O)c3c(nc4ccc(Cl)cc4c3N)C2)cc1 (stereo not given) | 104% (inactive) |
| COc1ccc(C(=O)N2c3ccccc3Sc3ccccc32)c(C(F)(F)F)c1 | 29.7% (inactive) |
| Cc1nn(Cc2ccccc2)cc1C(=O)Nc1sc2c(c1C(N)=O)CCC(=O)C2 | 47.2% (inactive) |
| CCOC(=O)c1c(NC(=O)c2ccccc2C(F)(F)F)sc2c1CCC(=O)C2 | 58.6% (inactive) |
| CN1C(=O)NC(Cc2c[nH]c3c(Cl)cccc23)C1=O (stereo not given) | 110% (inactive) |
| COc1cc(/C=C2/Oc3cc4occc4c(OC)c3C2=O)ccc1OCC(=O)Nc1ccncc1 | 105% (inactive) |
| Nc1ccc(S(=O)(=O)c2ccc(Cl)cc2)cc1 | 91.7% (inactive) |
| O=C(Nc1nc2ccc(C(F)(F)F)cc2s1)c1cc(Cl)ccc1O | -1.49% (active) |
| COCCN(C(=O)c1ccc(F)cc1F)c1c(N)n(Cc2ccccc2)c(=O)[nH]c1=O | 87.8% (inactive) |
| CN(C)c1ccc(/C=C(\C#N)c2ccccc2)cc1 | 4.19% (active) and -2.35% (active) and 4.76% (active) |
| COc1ccc(/C=C2\Oc3cc(C)c(Cl)cc3C2=O)cc1OC | 110% (inactive) |
| CCn1c(SCCc2ccccc2)nnc1-c1nn(-c2ccc(Cl)cc2Cl)c(-c2ccc(Cl)cc2)c1C | 45.9% (inactive) |
| CN1CCN(Cc2ccc(NC(=O)c3cncc(C#Cc4cnc5ccc(O[C@@H]6CCOC6)nn45)c3)cc2C(F)(F)F)CC1 | -72.6% (active) |
| CN1CCN(c2nc(Nc3ccc(O)cc3)nc3ccccc23)CC1 | 75.2% (inactive) |
| C=CCn1c(SCC(=O)Nc2ccc(C(=O)/C=C/c3ccc(Cl)cc3)cc2)nnc1-c1cc(-c2ccc(S(N)(=O)=O)cc2)nc2ccccc12 | 90.2% (inactive) |
| CC/C(=N\N=C(/CC)c1ccc(Br)cc1)c1ccc(Br)cc1 | 110% (inactive) |
